Assay outcomes: PubChem, several laboratories
Shown are actives, neighbours in structure and some others; about 3.6% of the full set was active somewhere.
Anthrax LF inh2: blocks Bacillus anthracis lethal factor protease; P15917; multiplex microsphere protease cleavage assay, LF; inhibition, % at 10 µM; actives 0.12% (n = 360,000); also: plate controls were buffer without enzyme for full effect and enzyme alone for no effect
MazF activator: increases E. coli MazEF RNase cleavage of RNA. FAM/BHQ RNA-DNA oligo cleavage fluorescence, 5 h. actives 0.32% (n = 350,000). activation, % at 20 µM; in the data active = activation above about 50%
Autofluor counter: counter-screen for toxin protease inhibitors: compound fluorescence; compound autofluorescence counterscreen, microsphere flow cytometry; active compounds read high; fluorescence intensity (test concentration not listed); actives 3.1% (n = 360,000); in the data active = fluorescence intensity above about 16000; inconclusive = no clear call, values can overlap the other calls
BoNT-A LC inh2: blocks Botulinum neurotoxin A light chain protease. inhibition, % at 10 µM. actives 0.17% (n = 360,000). AID 588499. multiplex microsphere protease substrate cleavage, flow cytometry; also: plate controls were buffer without enzyme for full effect and enzyme alone for no effect
BoNT F protease: blocks Botulinum neurotoxin F light chain protease | Multiplex microsphere protease cleavage assay, flow cytometry | inhibition, % at 10 µM | actives 0.22% (n = 360,000) | AID 588497; in the data active = inhibition above about 35%, passing the limit was not always enough; inconclusive = no clear call, values can overlap the other calls; also: plate controls were buffer without enzyme for full effect and enzyme alone for no effect
* hit, by the source's call; ? = inconclusive; . = not tested or not shown; ! = not active in a repeat. Rule as the data show it, unless noted: active = inhibition above about 30%; inconclusive = no clear call, values can overlap the other calls; inactive = below that.

SMILES | Anthrax LF inh2 | MazF activator | Autofluor counter | BoNT-A LC inh2 | BoNT F protease
CCOC(=O)N=S(N)(=O)c1ccccc1 (stereo not given) | 0 | 2 | 20787* | 0 | 2
CCOC(=O)c1ccc(NC2c3ncccc3C(=O)N2Cc2ccc(F)cc2)cc1 (stereo not given) | -3 | -3 | 24047* | -1 | -2
Cc1ccc(OCC(=O)Nc2ccc3c(c2)nc2n3CCOC2)cc1 | -11 | 4 | 20169* | ? | -1
Cc1ccc2nc3c(cc2c1)c(NC(=O)c1ccco1)nn3CC(C)C | 18 | 3 | 3936 | ? | ?
Cc1cccc(-n2c(SCC(=O)N3CCCC3)nc3n[nH]c(C)c3c2=N)c1 | 0 | 9 | 22446* | ? | -4
CCc1nnc2sc(-c3ccc(NC(=O)c4ccc5c(c4)OCCO5)cc3)nn12 | 0 | -6 | 2876 | 1 | -2
Cc1cc(C)c(NC(=O)CN2CCN3CCCC3C2)c(C)c1 (stereo not given) | 0 | 3 | 21570*! | 0 | -7
N#Cc1cccc(NC(=O)COc2ccc(-n3ccnc3)cc2)c1 | -3 | 4 | 23571* | -1 | -1
Clc1cccc(Sc2ccc(-c3ccccn3)s2)c1 | -2 | -6 | 5279 | 0 | -8
CC(=NCCN1CCCCC1)c1c(O)[nH]c(=O)[nH]c1=O | -1 | -7 | 16267* | -1 | -1
COc1ccc(OC)c2c1C(=O)c1ccccc1C2=O | . | -90 | . | . | .
COC(=O)Nc1ccc2c(c1)N(C(=O)CCCl)c1ccccc1S2 | 6 | 1 | 3683 | 0 | 22
O=C1CC(SC(=S)C2CCCC2=O)C(=O)N1 (stereo not given) | -13 | -4 | 2911 | 0 | 4
CC1=C(C(=O)N2CCOCC2)C(c2ccsc2)C2=C(CCCC2=O)N1 (stereo not given) | -2 | -2 | 22793* | 2 | 3
c1nc(N2CCCC2)c2[nH]cnc2n1 | -1 | 7 | 23416* | ? | 0
Cc1c(NC(=O)CSc2ccc(Cl)cc2)cccc1-c1nc2cc(Cl)ccc2o1 | 0 | 129* | 2529 | 0 | -2
O=C(CCC(=O)OCc1cccc([N+](=O)[O-])c1)Nc1ccccc1Cl | -1 | -1 | 2567 | 0 | -1
Cc1ccc(C)c(S(=O)(=O)NCC(=O)N2CCCC2)c1 | 16 | 6 | 3097 | 1 | ?
Cc1ccc2[nH]cc(C(=O)CN3CCN(C)CC3)c2c1 | -2 | 3 | 23399* | ? | -2
O=C(CCn1nnc2ccccc21)Nc1nnc(-c2ccccc2F)s1 | 2 | 11 | 22751* | 2 | 4
CC(C)(C)c1ccc(C(=O)Cn2cnnc2C#N)cc1 | -2 | -2 | 3621 | 0 | 24
CCN(CC)C(=O)CSc1nc(N)c(C#N)c(-c2cccs2)c1C#N | -2 | -6 | 21936* | ? | -1
C[C@@H]1CN(C(=O)c2ccc(OC3CCN(S(=O)(=O)N(C)C)CC3)cc2)C[C@H](C)O1 | 0 | 0 | 4634 | -4 | 3
CCN1C(C)=C(C)S/C1=C1\SC(=S)N(C2CCCCC2)C1=O | 0 | 354* | 2309 | 3 | 0
CCn1c(CSc2nc3ccccc3s2)nnc1SCC(N)=O | 0 | 3 | 20063* | -2 | -3
SMILES | Anthrax LF inh2 | MazF activator | Autofluor counter | BoNT-A LC inh2 | BoNT F protease
Cc1ccc(NC(=O)c2noc3c2CCCCC3)cc1C | -2 | 9 | 16801* | -2 | -2
CCOC(=O)c1sc2cccc(F)c2c1N | -7 | 16 | 22763* | ? | 0
CCOc1ccccc1NC(=O)Nc1cccc(NC(C)=O)c1 | -2 | -2 | ? | -2 | -2
COc1cccc(-c2nn3c(-c4ccccn4)nnc3s2)c1 | -7 | -2 | 19346* | ? | 3
CCCCC(=O)Nc1ncc2c(n1)CC(C)(C)CC2=O | -1 | 0 | 2364 | 0 | 2
CCN(CC)S(=O)(=O)c1ccc(NC(=O)COC(=O)CNS(=O)(=O)/C=C/c2ccccc2)cc1 | -3 | -4 | 2022 | 0 | -4
O=C(CNS(=O)(=O)c1ccc2ccccc2c1)OCC(=O)c1ccc(Br)s1 | -2 | -29 | 18275* | 5 | 7
CCOC(=O)C1CCCN(CC(O)COc2ccccc2C(C)=O)C1 (stereo not given) | -6 | 9 | 22881* | 0 | -1
CC1(C)CC(=O)C2=C(C1)OC(N)=C(C#N)C2C#Cc1ccccc1 (stereo not given) | -2 | 3 | 2836 | 1 | 6
CSC1=N/C(=C\c2cccnc2)C(=O)N1c1ccccc1 | -1 | 2 | 2512 | 0 | -3
COC(=O)C(CCSC)NC(=O)c1cn(-c2ccc(OC)cc2)c(=O)c2ccccc12 (stereo not given) | -8 | 6 | 4029 | -1 | 36*
CC1(C)C2CC=C(CN3CCC(O)CC3)C1C2 (stereo not given) | -2 | -4 | 16149* | ? | 0
CCC(=O)Nc1ccccc1C(=O)OCC(=O)c1ccc2ccccc2c1 | -4 | 4 | 23453* | -1 | -1
CN(C)c1ccc(-n2cccc2/C=C/[N+](=O)[O-])cc1 | 9 | -12 | 3705 | 3 | -2
COc1ccc(S(=O)(=O)NCc2cc(=O)n(C)c(=O)n2C)cc1C | -2 | 11 | 5325 | 1 | 4
CCOC(=O)C1=C(C)NC(=O)NC1c1ccco1 (stereo not given) | 0 | -6 | 23226* | -1 | 2
FC(F)Oc1ccc(NC(=S)NCc2ccccc2)cc1 | -1 | 2 | 2034 | 0 | -5
COC(=O)c1ccc(Sc2ccc(C)cc2)c(N)c1 | -1 | -4 | 24100* | -2 | -5
CCCOc1ccccc1OCC(=O)Nc1cc(Cl)ccc1-n1cncn1 | 3 | -8 | 4058 | 3 | 14
O=C(CCNS(=O)(=O)c1ccccc1)NCC1CCCCC1 | -4 | 2 | 4608 | -1 | 2
CCOc1ccc(NC(=O)c2ccco2)cc1 | 1 | 7 | 24897* | ? | -5
O=C(NCc1cccnc1)c1ccccn1 | 1 | 9 | 22039* | 2 | 2
COc1ccccc1CC(NC(C)=O)C(=O)N1CCN(C(=O)c2cccs2)CC1 (stereo not given) | 0 | -6 | 2805 | 0 | -7
CC(C)C(C)NC(=O)CN1C(=O)NC(c2ccccc2)(c2ccccc2)C1=O (stereo not given) | 1 | 11 | 5255 | 1 | -3
CCC(NC(=O)c1cccc(Cn2nc(C)c([N+](=O)[O-])c2C)c1)c1ccc(C(C)C)cc1 (stereo not given) | -2 | -8 | 22838* | 1 | -1
COc1ccc(CCN2C(=O)C3C4C=CC(C5CC45)C3C2=O)cc1OC (stereo not given) | 2 | 14 | 4674 | 0 | 4
CCOC(=O)C1CCN(Cc2cn[nH]c2-c2ccc(C)cc2)CC1 | 2 | -1 | 6127 | -1 | -14
CCSc1nnc(-c2ccccc2N)c(=O)[nH]1 | -4 | -5 | 23571* | 0 | -1
COCCN(C(=O)CC(C)(C)C)c1nnc(-c2cccnc2)s1 | -12 | 1 | 2496 | -1 | -3
COc1ccc(OCC2CCNCC2)cc1 | -13 | 6 | 3748 | 0 | -38
